About 83,000 compounds went through this panel and 20% of them were active in at least one assay; those are over-represented in the sample as a whole.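 Interpretation: 100, growth as untreated; towards 0, rising growth inhibition; 0, no net growth; 0 to -100, cell death. Compounds scoring below 10 were considered active.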 The source made the active and inactive calls.

The assay relates to MCF7 breast. Nature of the assay: NCI-60 one-dose screen, 48 h (100 = growth as untreated, 0 = no growth, -100 = all killed). Conditions: 10 µM unless noted.
On to `O=C1N=c2cc3c(cc2=C/C1=C/c1sc(=S)n(CCc2ccc(O)cc2)c1O)OCCO3`, for which the growth was 28.6% (inactive). In the case of `O=Cc1c[nH]c2ccc(-c3csc4ccccc34)cc12` it was 40.2% (inactive); in that of `O=C(Nc1ccccc1)Nc1cccc(Oc2nnc(Cl)c3ccccc23)c1`, -4.15% (active). Next, `NC(=O)c1ccc[n+]([C@@H]2O[C@H](COP(=O)([O-])OP(=O)(O)OC[C@H]3O[C@@H](n4cnc5c(N)ncnc54)[C@H](O)[C@@H]3O)[C@@H](O)[C@H]2O)c1`: 102% (inactive). In the case of `O=C1CCc2c(sc3[nH]c(=S)n(-c4ccc(OC(F)(F)F)cc4)c(=O)c23)C1` it was 44.5% (inactive). For `CC1(C)CC[C@]2(C(=O)N3CCOCC3)CC[C@]3(C)C(=CC[C@@H]4[C@@]5(C)CC[C@H](OC(=O)c6cccnc6)C(C)(C)[C@@H]5CC[C@]43C)[C@@H]2C1`, the growth is 67.4% (inactive). As for `COC(=O)[C@]12CC[C@@H](C)[C@H](C)[C@@H]1C1=CC[C@@H]3[C@@]4(C)C(C=O)=C[C@@](C)(COC(=O)c5ccco5)C4=CC[C@@]3(C)[C@]1(C)CC2`, the growth was 11.4% (inactive).

On to `O=[N+]([O-])c1ccc(-c2cc(-c3ccc(Nc4nc(Nc5ccc(Cl)cc5)nc(Nc5ccc(Cl)cc5)n4)cc3)no2)cc1`, for which the growth is 83.1% (inactive). In the case of `CCCCCS(=O)(=O)Nc1ccc(C(=O)O)cc1`, the growth is 97% (inactive). Next, `COc1ccc(-c2ccc3c(c2)sc2nc(-c4ccc(F)cc4)cn23)cc1`: 33.3% (inactive). In the case of `NC(=N\N=C/c1ccccc1[N+](=O)[O-])/C(N)=N\N=C/c1ccccc1[N+](=O)[O-]` it was 105% (inactive).

The values above are taken from PubChem BioAssay (NCI).
